Test [1] in a line: Cell Viability - Hek293 (AID 427;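 active = compounds whose dose-response curve shows a full or clear partial loss of cell viability, called from curve shape rather than a numeric limit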;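 note: potency is the fitted concentration of half-maximal effect; cells exposed to compound for 40 hours at 37 °C before reading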). The conditions noted are these: qHTS. Put shortly: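 HEK293 cells in complete medium were exposed to compound for 40 hr at 37 °C, then cellular ATP was read by CellTiter-Glo luminescence. Data were normalized to DMSO (basal) and 100 uM tamoxifen (100% inhibition), and AC50 came from Hill fits.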
Test [2] is described as follows: Cell Viability - SK-N-SH (AID 435; calls by dose curve;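 note: potency is the fitted concentration of half-maximal effect; compound exposure lasted 40 h at 37 °C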). The conditions noted are these: SK-N-SH neuroblastoma cell viability qHTS. Put shortly: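 Cells seeded at 1500 per well and incubated 5 hr at 37 °C. Compound added, then 40 hr at 37 °C. CellTiter-Glo added, 20 min at room temperature, luminescence read.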
A general note: Quantitative high-throughput screening tests each substance at several concentrations.

A short description of test [3]: Cell Viability - N2a (AID 540).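 For activity change, negative = cytotoxicity: plate controls were DMSO alone for no effect and tamoxifen control for full effect.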 Note: nearly all actives have a fitted effect of over 45% in size. Note: potency is the fitted concentration of half-maximal effect. The conditions noted are these: N2a mouse neuroblastoma cell viability; activity change, negative = cytotoxicity: at 92.2 µM (top of the series). Put shortly: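 CellTiter-Glo ATP luminescence, read 20 min after reagent at room temperature, reported viability following 40 h compound treatment at 37 °C. N2a mouse neuroblastoma cells seeded 1500/well; Hill equation gave AC50.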

A short description of test [4]: Cell Viability - SH-SY5Y (AID 544).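 For viability change, negative = cytotoxic: 0% = DMSO alone and -100% = 100 µM tamoxifen.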 Note: nearly all actives have a fitted effect of over 55% in size. Note: potency is the fitted concentration of half-maximal effect. The conditions noted are these: SH-SY5Y neuroblastoma cell viability; viability change, negative = cytotoxic: at 92.2 µM (top of the series). Put shortly:
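Cytotoxicity measured via ATP-dependent luciferase luminescence (CellTiter-Glo) following 40 h, 37 °C exposure of 1500 SH-SY5Y cells per well. Concentration-response data were fitted with the standard Hill equation to give AC50.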

The nature of test [5]: Cell Viability - LYMP2-009 (AID 968). Note: nearly all actives have a fitted effect of over 55% in size. Note: potency is the fitted concentration of half-maximal effect. The conditions noted are these: LYMP2-009 lymphoblastoid cell viability; series mostly up to 92.2 µM.
Test [6] in a line: Cell Viability - LYMP2-015 (AID 971). Note: nearly all actives have a fitted effect of over 55% in size. Note: potency is the fitted concentration of half-maximal effect. The conditions noted are these: LYMP2-015 lymphoblastoid cell viability; series mostly up to 92.2 µM. The procedure, abridged: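 Cytotoxicity readout: decrease in intracellular ATP (CellTiter-Glo luminescence) in 2500 LYMP2-015 lymphoblastoid cells/well after 24 h compound exposure at 37 C. Concentration-response data fitted with the standard Hill equation to give AC50.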

Test [7] in a line: Cell Viability - LYMP2-017 (AID 972). For activity change, negative = cytotoxicity: % is set by controls: 0 for no effect and ±100 for the full control effect. Note: nearly all actives have a fitted effect of over 55% in size. Note: potency is the fitted concentration of half-maximal effect. The conditions noted are these: LYMP2-017 lymphoblastoid cell viability; series mostly up to 92.2 µM. The procedure, abridged:
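CellTiter-Glo luminescence (cellular ATP, 30 min RT) measured cytotoxicity after 24 hr compound treatment at 37 C. Cells were a human lymphoblastoid line, LYMP2-017, plated at 2500/well and incubated 5 hr first; concentration-response fitted with Hill equation for AC50.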

Test [8] in a line: Cell Viability - LYMP2-010 (AID 981). Note: nearly all actives have a fitted effect of over 55% in size. Note: potency is the fitted concentration of half-maximal effect. The conditions noted are these: LYMP2-010 lymphoblastoid cell viability, qHTS; series mostly up to 92.2 µM. The procedure, abridged:
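CellTiter-Glo ATP luminescence measured cytotoxicity after 24 h compound exposure at 37 C. LYMP2-010 cells were seeded at 2500/well, with tetraoctylammonium bromide as control; concentration-response curves gave AC50 values by the Hill equation.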

Test [9] is described as follows: Cell Viability - LYMP2-022 (AID 987).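 For viability change, negative = cytotoxic: 0% = DMSO alone and full effect = tetraoctylammonium bromide at 92 µM.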 Note: nearly all actives have a fitted effect of over 55% in size. Note: potency is the fitted concentration of half-maximal effect. The conditions noted are these: LYMP2-022 lymphoblastoid cell viability; series mostly up to 92.2 µM. Put shortly: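 Cytotoxicity read as decreased cellular ATP (CellTiter-Glo luminescence, 30 min room temperature) after 24 hours compound exposure of 2500 lymphoblastoid LYMP2-022 cells/well at 37 C. Concentration-response data fitted with standard Hill equation for AC50.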

Test [10] addresses Vitamin D3 receptor (Homo sapiens) (UniProt P11473). The test can be described thus: qHTS assay for small molecule antagonists of vitamin D receptor signaling (AID 588541; calls by dose curve;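 note: receptor activated by calcitriol during compound treatment; % is set by controls: 0 for no effect and ±100 for the full control effect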). The conditions noted are these: HEK293T VDR-UAS-bla, beta-lactamase ratio, antagonist mode; series mostly up to 76.7 µM. The procedure, abridged:
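VDR-UAS-bla HEK293T cells in 2% charcoal-stripped FBS were stimulated with 1-alpha,25-dihydroxyvitamin D3 (3 nM final) plus compound for 16 h at 37 C. The beta-lactamase CCF4 readout was normalized to 50 nM agonist and DMSO, and Hill fits gave IC50.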

Test [11] shares this target. Briefly: qHTS assay for small molecule agonists of vitamin D receptor signaling (AID 588543; calls by dose curve;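 note: 0% = DMSO basal and 100% = reference agonist control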). The conditions noted are these: HEK293T VDR-UAS-bla, beta-lactamase ratio, 16 h; series mostly up to 76.8 µM. The procedure, abridged:
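qHTS in agonist mode: compound titrations stimulate a VDR-driven β-lactamase reporter in HEK293T cells over 16 h at 37 °C. Response normalized to 50 nM 1α,25-dihydroxyvitamin D3 = 100%, DMSO = 0%; Hill fitting gives EC50 and maximal response.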

Test [12] concerns the target Thyroid hormone receptor beta (Homo sapiens) (UniProt P10828). Briefly: qHTS assay for small molecule agonists of thyroid hormone receptor beta signaling (AID 588545; calls by dose curve;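 note: 0% = DMSO only and 100% = 10 nM T3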). The conditions noted are these: TR-UAS-bla GripTite HEK 293, beta-lactamase ratio, agonist mode, 18 h; series mostly up to 76.7 µM. The procedure, abridged:
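TR-UAS-bla-GripTite HEK 293 cells in medium with 2% charcoal/dextran FBS, 0.1 mM NEAA and 1 mM sodium pyruvate were treated with titrated compounds for 18 hrs at 37 C. Beta-lactamase reporter was read with CCF4 dye (ex 405, em 460/530 nm); EC50 from Hill fits.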

A short description of test [13]: qHTS assay for small molecule agonists of the antioxidant response element (ARE) signaling pathway (AID 651741; active = well fitted activation curve with a large enough effect in the signal ratio; the % refers to the signal ratio; note: potency is the fitted concentration of half-maximal effect; for activation: % of control where 0% means no effect). The conditions noted are these: HepG2 ARE-bla reporter, beta-lactamase FRET ratio, 16 h; series mostly up to 96 µM. Put shortly: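 Stably integrated ARE-beta-lactamase reporter HepG2 cells; 16 h compound incubation, 37 C; LiveBLAzer FRET substrate 2 h at room temperature; fluorescence intensity.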

Test [14] has as its target Tumor necrosis factor (Homo sapiens) (UniProt P01375). Briefly: qHTS assay to identify small molecules that stimulate Tumor Necrosis Factor-alpha (TNF-alpha) secretion (AID 651757; active = well fitted curve in the direction sought with a large enough effect in the signal ratio; the % refers to the signal ratio; note: 0% is about no effect). The conditions noted are these: Human cells, HTRF 665/615 ratio; series mostly up to 92.2 µM. The procedure, abridged: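 Secreted TNF-alpha quantified by TR-FRET sandwich of two labeled anti-TNF-alpha antibodies, incubated 3 hr at room temperature. Preceded by 17 hr, 37 C compound treatment of THP-1 cells at 3000 cells/well.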

Test [15] has as its target Nuclear receptor ROR-gamma (Homo sapiens) (UniProt P51449). Briefly: qHTS assay for small molecule antagonists of the retinoid-related orphan receptor gamma (ROR-gamma) signaling pathway (AID 651802). Note: nearly all actives have a fitted effect of over 60% in size. Note: potency is the fitted concentration of half-maximal effect. The conditions noted are these: ROR-gamma antagonist cell reporter assay; series mostly up to 92.2 µM. The procedure, abridged:
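Luminescence (One-Glo, 30 min RT) measured 16 h after compound addition and doxycycline induction at 37C. Reporter: RORE-luciferase under TET-inducible ROR-gamma in CHO cells.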

A short description of test [16]: qHTS assay for small molecule agonists of the antioxidant response element (ARE) signaling pathway measured by Nrf2-dependant transcriptional activity (AID 720636; active = well fitted curve in the direction sought with a large enough effect in the repeat runs; an effect the other way counts as inactive or inconclusive;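 note: HepG2 cells with an ARE-driven luciferase reporter; % of control where 0% means no effect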). The conditions noted are these: ARE-luc HepG2, Nrf2 luciferase reporter, 16 h; series mostly up to 92.4 µM. The procedure, abridged:
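ONE-Glo luminescence, read 30 min after reagent addition at room temperature, reflected ARE reporter activity in HepG2 cells that had been incubated with compound for 16 hr at 37 C in 1% dialyzed FBS.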

The target in test [17] is Nuclear receptor subfamily 1 group I member 2 (Rattus norvegicus) (UniProt Q9R1A7). The test can be described thus: qHTS assay for small molecule activators of the rat pregnane X receptor (rPXR) signaling pathway (AID 651751; call rule not given here; note: 0% is about no effect). The conditions noted are these: rPXR reporter cells, luciferase (One-Glo), 24 h.
A short description of test [18]: qHTS assay for small molecule activators of the human pregnane X receptor (PXR) signaling pathway (AID 720659; call rule not given here; note: 0% is about no effect). The conditions noted are these: DPX-2 HepG2 CYP3A4-luciferase, 24 h; series mostly up to 92.3 µM.
The nature of test [19]: qHTS assay for environmental chemicals that activate the Aryl hydrocarbon Receptor (AhR) signaling pathway (AID 651777). Note: % of control where 0% means no effect; nearly all actives have a fitted effect of over 15% in size. The conditions noted are these: 1A2-DRE human hepatoma cells, luciferase, 24 h; activation: active compounds read high. Put shortly: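 Following a 24 hr incubation with test chemicals at 37 C and 5% CO2, 1A2-DRE human hepatoma cells received One-Glo reagent; after 30 min at room temperature, luciferase output reflected CYP1A2 induction via AhR.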

“And” between values parts separate entries of the source, which are not always exact repeats. Equal entries are not always repeated. Unmarked numbers belong to inactive results. Records with an inconclusive call do not appear. The source made the active and inactive calls. Unless noted, calls come from the whole dose curve; as a rule, active = well fitted curve in the direction sought with a large enough effect; inconclusive = small, poorly fitted or top-dose-only effect, or another doubt; inactive = no such curve, though single readings can be large; an effect the other way counts as inactive or inconclusive. Where only a bound is given, the exact number is not on record here.

Chain of Vitamin D3 receptor (Homo sapiens) (P11473 whole entry, looked up): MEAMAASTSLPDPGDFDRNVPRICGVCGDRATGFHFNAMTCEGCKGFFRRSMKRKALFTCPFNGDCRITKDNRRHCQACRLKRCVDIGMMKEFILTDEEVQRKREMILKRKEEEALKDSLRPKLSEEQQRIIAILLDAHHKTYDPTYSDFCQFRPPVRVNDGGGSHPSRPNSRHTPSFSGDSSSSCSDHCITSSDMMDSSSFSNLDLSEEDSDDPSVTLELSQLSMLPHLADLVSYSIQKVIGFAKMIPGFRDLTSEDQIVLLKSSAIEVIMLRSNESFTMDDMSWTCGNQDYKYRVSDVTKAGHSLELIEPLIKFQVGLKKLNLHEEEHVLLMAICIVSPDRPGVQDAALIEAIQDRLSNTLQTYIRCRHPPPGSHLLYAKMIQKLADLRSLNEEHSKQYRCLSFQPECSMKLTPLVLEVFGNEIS
Chain of Thyroid hormone receptor beta (Homo sapiens) (P10828 whole entry, looked up): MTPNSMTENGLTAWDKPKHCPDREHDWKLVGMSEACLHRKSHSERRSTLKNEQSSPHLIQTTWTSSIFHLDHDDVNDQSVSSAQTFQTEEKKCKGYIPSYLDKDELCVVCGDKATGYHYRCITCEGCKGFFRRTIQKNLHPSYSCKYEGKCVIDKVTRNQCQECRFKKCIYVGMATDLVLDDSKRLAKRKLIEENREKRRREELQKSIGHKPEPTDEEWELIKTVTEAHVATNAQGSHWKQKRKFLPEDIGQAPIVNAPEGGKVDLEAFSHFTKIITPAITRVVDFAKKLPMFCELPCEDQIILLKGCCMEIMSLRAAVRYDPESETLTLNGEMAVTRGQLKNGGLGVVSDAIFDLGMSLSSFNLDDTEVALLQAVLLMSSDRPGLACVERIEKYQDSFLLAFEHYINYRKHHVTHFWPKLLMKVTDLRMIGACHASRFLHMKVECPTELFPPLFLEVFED
Chain of Nuclear receptor subfamily 1 group I member 2 (Rattus norvegicus) (Q9R1A7 whole entry, looked up): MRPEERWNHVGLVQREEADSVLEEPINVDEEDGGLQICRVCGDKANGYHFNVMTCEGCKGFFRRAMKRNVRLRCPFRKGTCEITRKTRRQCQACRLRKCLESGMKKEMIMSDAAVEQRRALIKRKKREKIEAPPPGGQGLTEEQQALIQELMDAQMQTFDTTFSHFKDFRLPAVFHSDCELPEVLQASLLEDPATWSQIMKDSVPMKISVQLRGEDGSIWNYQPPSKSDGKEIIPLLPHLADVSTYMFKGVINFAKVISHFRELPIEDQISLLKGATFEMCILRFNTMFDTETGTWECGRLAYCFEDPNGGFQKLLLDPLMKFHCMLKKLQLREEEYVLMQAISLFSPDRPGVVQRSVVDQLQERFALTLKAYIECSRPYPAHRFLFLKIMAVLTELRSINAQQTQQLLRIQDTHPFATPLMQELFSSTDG
Chain of Tumor necrosis factor (Homo sapiens) (P01375 whole entry, looked up): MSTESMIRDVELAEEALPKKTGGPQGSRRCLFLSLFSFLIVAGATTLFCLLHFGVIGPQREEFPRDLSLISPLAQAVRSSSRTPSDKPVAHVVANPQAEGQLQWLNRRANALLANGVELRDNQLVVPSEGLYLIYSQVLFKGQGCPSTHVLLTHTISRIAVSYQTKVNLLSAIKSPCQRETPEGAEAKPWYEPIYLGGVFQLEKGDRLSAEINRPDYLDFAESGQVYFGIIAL
Chain of Nuclear receptor ROR-gamma (Homo sapiens) (P51449 whole entry, looked up): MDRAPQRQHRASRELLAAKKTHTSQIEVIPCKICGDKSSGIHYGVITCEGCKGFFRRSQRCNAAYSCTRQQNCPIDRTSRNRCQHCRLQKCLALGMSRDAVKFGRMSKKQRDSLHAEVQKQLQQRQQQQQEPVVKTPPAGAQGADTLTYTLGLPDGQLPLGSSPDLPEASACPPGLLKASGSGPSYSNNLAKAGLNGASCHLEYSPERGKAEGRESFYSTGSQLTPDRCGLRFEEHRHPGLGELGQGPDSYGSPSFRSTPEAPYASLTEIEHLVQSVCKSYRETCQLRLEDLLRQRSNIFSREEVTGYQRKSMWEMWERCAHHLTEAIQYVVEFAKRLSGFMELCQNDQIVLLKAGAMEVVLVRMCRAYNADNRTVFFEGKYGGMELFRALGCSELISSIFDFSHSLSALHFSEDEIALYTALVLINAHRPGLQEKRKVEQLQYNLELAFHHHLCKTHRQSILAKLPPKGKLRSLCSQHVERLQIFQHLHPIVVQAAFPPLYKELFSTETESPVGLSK

Regarding `CCCCOC(=O)COc1ccc(Cl)cc1Cl`, the Potency in test [1] and in [2] was over 92 µM in each case. Also, the activity change, negative = cytotoxicity in test [3] was 7.15%. Besides, the Potency entry in test [4], in [5], in test [6], in test [7], in [8] and in test [9] was “inactive” throughout. Besides, the Potency entry in test [10], in test [11], in test [12], in test [13], in [14] and in test [15] was “inactive” each time. The Potency entry in test [16] is “inactive”. Further, the max response in test [17] was -2.3% and -1.06%. In addition, in test [18], the outcome was inactive.

In the case of `O=C=Nc1ccc(Cl)c(Cl)c1`, the Potency was 38.9 µM (active) in test [1], 31.6 µM (active) in [3], 75 µM (active) in [13] and 33.5 µM (active) in test [15]. The Potency entry in [10], in test [11], in test [14] and in test [16] was “inactive” each time. In addition, the result in test [18] was inactive.

`Nc1cc([N+](=O)[O-])ccc1O`: the Potency was over 92 µM in [1]; over 92 µM in test [2]; 29.8 µM (active) and 12.2 µM (active) in [13]; 23.7 µM (active) in test [15]. Besides, the Potency entry in test [4], in [5], in test [6], in test [7], in [8] and in test [9] was “inactive” in each case. Moreover, the Potency entry in test [10], in test [11] and in test [12] was “inactive” in each case. In test [19], the activation was 12.6% and 2.53%. Besides, in test [17], the max response is 5.65% and 2.03%. Besides, in test [18], the compound was classed as inactive.

`O=C(O)c1ccc([N+](=O)[O-])cc1`: the Potency in test [1] and in [2] was over 92 µM in each case. The activity change, negative = cytotoxicity in test [3] was 9.32%. Besides, the Potency result in test [4], in test [5], in test [6], in [7], in test [8] and in test [9] was “inactive” each time. Also, the Potency result in [10], in test [11], in test [12], in test [13], in test [14] and in test [15] was “inactive” throughout. The Potency result in [16] was “inactive”. In addition, the activation in [19] is 0.333% and 2.14%. For the same compound, the max response in test [17] is -2.43% and -1.7%. For the same compound, the compound was classed as inactive in test [18].

As for `C/C=C/C=C/C=O`, the Potency in test [4] was 31.6 µM (active); in test [5], 39.8 µM (active); in [6], 39.8 µM (active); in test [7], 31.6 µM (active); in [8], 31.6 µM (active); in test [9], 25.1 µM (active). In addition, the Potency in [13] is 37.6 µM (active). Moreover, the Potency entry in [11], in test [12], in test [14] and in test [16] was “inactive” throughout. Also, the activation in test [19] is 0.0819%. Also, the max response in [17] is -0.0021%. For the same compound, the result in test [18] was inactive.

(Values after PubChem BioAssay (NCATS).)
